Measured values: PubChem BioAssay
Activity calls are given as the source filed them.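 Rule for the calls, unless noted: active = visual image review flags a hit and inhibition of aggregation exceeds 20%; inconclusive = visual hit but inhibition at or below 20%; inactive = no hit on visual image review.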

What was measured:
[1] = inhibitors of TNFa-induced NFkB p65 translocation, primary screen, imaging, HUVEC, MLSMR starter and 10KST1 sets (AID 438;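 active = inhibition above 20% together with a positive visual image hit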;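 note: compound added about 3h40 before a 20 min TNFalpha stimulation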;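 for inhibition: signal is the nuclear over cytoplasmic p65 intensity ratio per well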); settings: HUVEC TNFa-induced p65 nuclear translocation; cell count: measured here: nuclei count (cytotoxicity indicator), at 2.08 µM; inhibition: at 2 µM, stronger effect = higher value, 0% TNFa-plus-vehicle, 100% no-TNFa wells
[2] = reduction of polyQ htt aggregates in cells – imaging, exon1htt(103Q)mCFP cells, high-content imaging, primary screen (AID 483); settings: exon1htt(103Q)mCFP cell line, aggregate imaging, at 2 µM; inhibition of aggregation: stronger effect = higher value; nuclei count: measured here: cell count, toxicity;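 note: compound exposure lasted 3 days before fixation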;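 for nuclei count: percent of the per-plate median nuclei count of sample wells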
[3] = endothelial E-selectin expression blockers – imaging, HUVEC, immunofluorescence, MLSMR starter and 10KST1 sets, primary screen (AID 487;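 active = visually confirmed hit in the image check and inhibition above 20%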;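 for inhibition: signal is fraction of cell area covered by stained E-selectin grains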;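 for nuclei count: 100% = median nuclei count of all wells on the same plate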); settings: HUVEC TNFalpha-induced E-selectin immunofluorescence imaging, at 2 µM; inhibition: stronger effect = higher value; nuclei count: measured here: cell number, toxicity
[4] = molecular target: Voltage-gated potassium channel subunit beta-2 (Rattus norvegicus) (UniProt P62483); experiment: inhibitors of rat Kvbeta2 reductase activity – biochemical, NADPH fluorescence, primary screen (AID 622;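 active = fluorescence slope higher than the sample average by over 3 SD, cut at about -0.22 in these data, passing the limit was not always enough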;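 note: slope of raw intensity against log time taken from 70 to 1610 s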); settings: recombinant KvBeta, 4-cyanobenzaldehyde reduction, at 10 µM, stronger effect = higher value
[5] = molecular target: Voltage-gated potassium channel subunit beta-2 (Rattus norvegicus) (UniProt P62483); experiment: enhancers of rat Kvbeta2 NADPH turnover – biochemical, NADPH fluorescence, primary screen (AID 623;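 active = NADPH fluorescence slope more negative than the mean of all samples by about 3 SD, 99.7% confidence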;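 note: fluorescence intensity change per second fitted from 20 to 320 s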); settings: Recombinant KvBeta, NADPH fluorescence decrease slope, 10 min; at 10 µM; stronger effect = lower value
[6] = molecular target: Alpha-2C adrenergic receptor (Homo sapiens) (UniProt P18825); experiment: compounds altering alpha2C-coupled GIRK flux – cell-based, HEK293 alpha2C/GIRK1/2, thallium flux, primary screen (AID 624;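 active = fluorescence slope after compound addition differing from the mean of all screened samples at 99.7% confidence, in either direction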;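 note: slope of fluorescence ratio to pre-addition baseline per second over 15 to 24 s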); settings: thallium flux BTC fluorescence, at 10 µM, actives lie on both sides
[7] = blockers of RIG-like receptor reporter activation – cell-based, Sendai virus stimulus, luciferase, 10K MLSCN set, TLR/RLR signaling modifier project, primary screen (AID 602276;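 active = inhibition at or above 50% at 10 µM; inactive = inhibition below 50%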;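 note: firefly luciferase from ISG56 promoter only with Renilla not read in this screen; 0% = Sendai virus plus DMSO and 100% = medium plus DMSO without virus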); settings: HEK293 RL24 IRF3 luciferase reporter, at 10 µM, stronger effect = higher value
[8] = TLR3 IRF3 reporter activation blockers – cell-based, poly I:C stimulus, luciferase, 10K MLSCN set, primary screen (AID 602277;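 active = inhibition of the reporter signal at or above 50%; inactive = inhibition below 50%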); settings: HEK293-TLR3 RL24 IRF3 luciferase reporter, at 10 µM, stronger effect = higher value

Sequence of Alpha-2C adrenergic receptor (Homo sapiens) (P18825 whole entry, looked up): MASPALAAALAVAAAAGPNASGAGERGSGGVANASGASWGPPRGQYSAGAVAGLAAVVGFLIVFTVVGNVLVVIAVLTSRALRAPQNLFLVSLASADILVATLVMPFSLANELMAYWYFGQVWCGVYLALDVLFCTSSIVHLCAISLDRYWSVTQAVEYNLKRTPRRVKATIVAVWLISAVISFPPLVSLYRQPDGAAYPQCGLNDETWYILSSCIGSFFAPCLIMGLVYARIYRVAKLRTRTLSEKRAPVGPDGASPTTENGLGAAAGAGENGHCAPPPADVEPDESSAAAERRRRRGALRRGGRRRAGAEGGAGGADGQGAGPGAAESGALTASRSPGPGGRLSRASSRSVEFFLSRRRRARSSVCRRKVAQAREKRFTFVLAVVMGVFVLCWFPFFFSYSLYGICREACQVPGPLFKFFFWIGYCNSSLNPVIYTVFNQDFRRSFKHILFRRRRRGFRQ
Sequence of Voltage-gated potassium channel subunit beta-2 (Rattus norvegicus) (P62483 whole entry, looked up): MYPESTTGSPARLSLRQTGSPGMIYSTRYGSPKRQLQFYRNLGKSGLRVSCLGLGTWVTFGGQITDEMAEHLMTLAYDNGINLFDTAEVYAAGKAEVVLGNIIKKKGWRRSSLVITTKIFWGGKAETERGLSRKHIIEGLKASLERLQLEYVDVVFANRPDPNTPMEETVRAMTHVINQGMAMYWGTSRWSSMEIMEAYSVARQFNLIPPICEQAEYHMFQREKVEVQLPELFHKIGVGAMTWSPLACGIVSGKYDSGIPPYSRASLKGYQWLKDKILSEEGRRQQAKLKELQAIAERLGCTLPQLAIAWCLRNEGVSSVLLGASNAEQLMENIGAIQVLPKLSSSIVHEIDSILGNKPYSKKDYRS

| SMILES | cell count [1] | inhibition [1] | inhibition of aggregation [2] | nuclei count [2] [%] | inhibition [3] | nuclei count [3] [%] | fluorescence slope [4] | NADPH fluorescence slope [5] | slope [6] | inhibition [7] | inhibition [8] |
| --- | --- | --- | --- | --- | --- | --- | --- | --- | --- | --- | --- |
| CCn1c(C(Cc2ccccc2)NC(=O)COC)nc2ccccc21 (stereo not drawn) | 471 | 13.9% (inactive) | 5.5% (inactive) | 124 | 14.1% (inactive) | 110 | -0.536 (inactive) | -6.3e-05 (inactive) | 0.00652 (inactive) | 11% (inactive) | 31.9% (inactive) |
| COc1ccc(-n2c(=O)cc(N3CCN(Cc4ccccc4)CC3)[nH]c2=O)cc1 | 672 | -2.4% (inactive) | -0.4% (inactive) | 119 | 26.6% (inactive) | 108 | -0.621 (inactive) | 1.9e-05 (inactive) | 0.00623 (inactive) | 12.1% (inactive) | 18.9% (inactive) |
| O=C(O)C1CCCN1c1ncnc2c1oc1ccccc12 (stereo not drawn) | 626 | -4.4% (inactive) | 11.5% (inactive) | 101 | 22.9% (inactive) | 96.9 | -0.503 (inactive) | -1.8e-05 (inactive) | 0.00455 (inactive) | 5.71% (inactive) | 5.35% (inactive) |
| COC(=O)NCC(c1cccnc1)N1CCOCC1 (stereo not drawn) | 605 | -11% (inactive) | 16.6% (inactive) | 97.8 | -24% (inactive) | 105 | -0.589 (inactive) | -3.5e-05 (inactive) | 0.0059 (inactive) | -1.28% (inactive) | 16.1% (inactive) |
| CCOC(=O)c1nnc2cc(-c3ccc(Br)cc3)nn2c1C | 606 | -1.7% (inactive) | -4.4% (inactive) | 98.8 | -89.5% (inactive) | 105 | -0.558 (inactive) | -6.5e-06 (inactive) | 0.006 (inactive) | -72.6% (inactive) | -129% (inactive) |
| Cc1sc2nc(SCC(=O)Nc3c(C)n(C)n(-c4ccccc4)c3=O)n(C)c(=O)c2c1C | 556 | -8.3% (inactive) | 9% (inactive) | 74.8 | 13.4% (inactive) | 118 | -0.376 (inactive) | 1e-05 (inactive) | 0.00842 (inactive) | 5.86% (inactive) | -5.09% (inactive) |
| CCOC(=O)C1=C(C)NC(=O)NC1c1ccc(Br)s1 (stereo not drawn) | 516 | 1.2% (inactive) | 5.5% (inactive) | 105 | 28.9% (inactive) | 104 | -0.502 (inactive) | -6.2e-05 (inactive) | 0.00543 (inactive) | 11.8% (inactive) | 12.6% (inactive) |
| CCOc1ccccc1N1C(=O)c2ccc(C(=O)Nc3cccnc3)cc2C1=O | 594 | 0.8% (inactive) | 1.8% (inactive) | 105 | -38.7% (inactive) | 109 | -0.482 (inactive) | 1.2e-05 (inactive) | 0.00693 (inactive) | 11.8% (inactive) | 21% (inactive) |
| Cn1c(C(=O)NCCC2=CCCCC2)cc2c(=O)n3ccccc3nc21 | 261 | 31.6% (active) | 5.6% (inactive) | 92.2 | 46.7% (inactive) | 71.3 | -0.128 (active) | 1.2e-05 (inactive) | 0.00542 (inactive) | -27.5% (inactive) | -62% (inactive) |
| Cn1cccc1Cc1nnc(SCC(=O)Nc2ccccc2F)n1CCc1ccccc1 | 614 | -7.4% (inactive) | 7.5% (inactive) | 92.6 | -52.6% (inactive) | 103 | -0.619 (inactive) | 1.5e-05 (inactive) | 0.00629 (inactive) | 3.46% (inactive) | 10.1% (inactive) |
| COc1cccc(C2CC(c3ccc(C)cc3)Nc3nc(N)nn32)c1 (stereo not drawn) | 538 | 2.3% (inactive) | 23.1% (inactive) | 102 | 28% (inactive) | 101 | -0.564 (inactive) | 4e-05 (inactive) | 0.0074 (inactive) | -7.82% (inactive) | 16.6% (inactive) |
| O=C1OCCC1Sc1ncnc2sc3c(c12)CCC3 (stereo not drawn) | 755 | -6.2% (inactive) | 4.8% (inactive) | 84.1 | -9.4% (inactive) | 111 | -0.412 (inactive) | 4.3e-06 (inactive) | 0.00667 (inactive) | 9.45% (inactive) | 17% (inactive) |
| CCC(C)OC(=O)c1[nH]c2c(c1C)C(=O)CC(c1ccc(N(C)C)cc1)C2 (stereo not drawn) | 717 | -3.2% (inactive) | -40.7% (inactive) | 108 | -31.4% (inactive) | 125 | -0.506 (inactive) | -3.4e-06 (inactive) | 0.00616 (inactive) | -57.4% (inactive) | -143% (inactive) |
| Cc1ccccc1Cn1ccc(NC(=O)c2cnn3c(C(F)(F)F)cc(-c4ccco4)nc23)n1 | 568 | -3.8% (inactive) | 10.6% (inactive) | 96.8 | -7.4% (inactive) | 99.2 | -0.613 (inactive) | -5.8e-05 (inactive) | 0.00253 (inactive) | 19.2% (inactive) | 32% (inactive) |
| CCc1ccccc1NC(=O)C(C#N)Cc1cccnc1 (stereo not drawn) | 575 | -1.5% (inactive) | 2.2% (inactive) | 100 | -21.3% (inactive) | 104 | -0.51 (inactive) | -9e-07 (inactive) | 0.00548 (inactive) | -6.51% (inactive) | 19% (inactive) |
| CCn1c(SCC(=O)Nc2nc(C)cs2)nnc1-c1ccco1 | 339 | 0.4% (inactive) | -8.5% (inactive) | 114 | -93.6% (inactive) | 114 | -0.316 (inactive) | -2.7e-05 (inactive) | 0.00755 (inactive) | 8.27% (inactive) | 23.4% (inactive) |
| CC(C)CCN(C)C1CCN(S(=O)(=O)c2ccc(F)cc2)CC1 | 638 | 0.8% (inactive) | -2.4% (inactive) | 82.9 | -35.4% (inactive) | 121 | -0.543 (inactive) | 1.3e-05 (inactive) | 0.00577 (inactive) | 10.6% (inactive) | 40.9% (inactive) |
| CCN(CC)C(=O)COc1ccc2oc(C)c(C(=O)OC(C)C)c2c1 | 455 | 12.5% (inactive) | -21.2% (inactive) | 108 | -25.5% (inactive) | 126 | -0.42 (inactive) | 3.2e-05 (inactive) | 0.00275 (inactive) | 2.59% (inactive) | 17.4% (inactive) |
| COc1ccc(C)cc1C(=O)CCC(=O)Nc1ccccc1N1CCOCC1 | 382 | 8.3% (inactive) | 3.1% (inactive) | 103 | -18.1% (inactive) | 113 | -0.605 (inactive) | -5.1e-05 (inactive) | 0.00373 (inactive) | 18.5% (inactive) | 18.2% (inactive) |
| COc1cccc(-n2c(CNc3ccc(F)cc3)nnc2SCC(N)=O)c1 | 475 | 1.9% (inactive) | -17% (inactive) | 113 | -32.3% (inactive) | 76.1 | -0.49 (inactive) | -1.9e-05 (inactive) | 0.00474 (inactive) | 15.9% (inactive) | 24% (inactive) |
| CCCN(CCC)CCNS(=O)(=O)c1ccc2c(c1)oc(=O)n2C | 346 | -13.8% (inactive) | -2.5% (inactive) | 77.3 | -106% (inactive) | 119 | -0.427 (inactive) | -3.3e-05 (inactive) | 0.00461 (inactive) | 9.38% (inactive) | 10.9% (inactive) |
| COc1cc2c(cc1OC)C(c1ccccc1O)N(C1CC(=O)N(c3ccccc3)C1=O)CC2 (stereo not drawn) | 409 | -0.5% (inactive) | -10.4% (inactive) | 105 | -27.1% (inactive) | 123 | -0.411 (inactive) | -8.8e-05 (inactive) | 0.00648 (inactive) | 15.9% (inactive) | 28.7% (inactive) |
| Cc1ccc(CC2SC(=O)NC2=O)cc1Cl (stereo not drawn) | 790 | 10.4% (inactive) | -3% (inactive) | 97.9 | 0% (inactive) | 119 | -0.488 (inactive) | -5.4e-05 (inactive) | 0.00487 (inactive) | 10.2% (inactive) | 12% (inactive) |
| CCOc1ccccc1-n1nnnc1SCC(=O)Nc1cc2oc3ccccc3c2cc1OC | 374 | -2.9% (inactive) | 4.8% (inactive) | 99.1 | -108% (inactive) | 118 | -0.568 (inactive) | 2.4e-05 (inactive) | 0.00931 (inactive) | -7.46% (inactive) | 15.7% (inactive) |
| O=C1CCC(c2ccccc2)N1C(=O)c1cccnc1 (stereo not drawn) | 565 | -17.3% (inactive) | -4.3% (inactive) | 98 | -57.8% (inactive) | 111 | -0.512 (inactive) | -6.9e-05 (inactive) | 0.00593 (inactive) | -4.49% (inactive) | 9.24% (inactive) |
| COC(=O)Cn1c(CCS(=O)(=O)c2ccc(C)cc2)nc2ccccc21 | 503 | -41.8% (inactive) | 6.7% (inactive) | 57.3 | -69.5% (inactive) | 105 | -0.498 (inactive) | -2.9e-05 (inactive) | 0.00565 (inactive) | 17.1% (inactive) | 28.4% (inactive) |
| CCn1cc(C2=NOC(C(=O)Nc3c(C)nn(Cc4ccc(F)cc4)c3C)C2)c(C)n1 (stereo not drawn) | 766 | -12.2% (inactive) | -18.1% (inactive) | 105 | -34.2% (inactive) | 94.7 | -0.581 (inactive) | -2.9e-05 (inactive) | 0.00617 (inactive) | 12.3% (inactive) | 11.4% (inactive) |
| CCOC(=O)N1CCC(NC(=O)Cc2ccc(-n3c(=O)[nH]c4ccccc4c3=O)cc2)CC1 | 753 | -5.8% (inactive) | -8.3% (inactive) | 112 | -35.8% (inactive) | 115 | -0.527 (inactive) | -1.5e-05 (inactive) | 0.00585 (inactive) | 0.617% (inactive) | -10.4% (inactive) |
